# From PubChem BioAssay (NCATS)
# Unmarked numbers belong to inactive results. Results filed as inconclusive are left out. The source made the active and inactive calls. Unless noted, calls follow the shape of the dose curve; as a rule, active = well fitted curve in either direction with a large enough effect (not every such curve was filed as active); inconclusive = small, poorly fitted or top-dose-only effect, or another doubt; inactive = flat fitted curve, though single readings scatter.
# Columns and labels:
# [1] = AP1 Signaling Pathway (AID 357); conditions: ME-180 AP-1-bla reporter, EGF-induced, beta-lactamase ratio, 5 h; at 17.2 µM (top of the series) unless noted;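 also: ME-180 reporter cells stimulated with EGF at its EC50 level; % is scaled to controls: 0 for no effect and ±100 for the full control effect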
# Outline: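 Cells are seeded overnight, exposed to compound titrations and an EC50 level of EGF for 5 hours at 37 °C, then loaded with CCF4 dye for 2.5 hours. Beta-lactamase activity under the AP-1 element is read as a blue/green ratio.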
# [2] = NFAT Signaling Pathway (AID 444); conditions: Jurkat NFAT-bla M1, carbachol, beta-lactamase ratio, 5 h; at 17.2 µM (top of the series) unless noted;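 also: carbachol stimulus at about its EC50 of 1 µM final; % is scaled to controls: 0 for no effect and ±100 for the full control effect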
# Outline: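 Jurkat cells carrying an NFAT-driven β-lactamase reporter and co-transfected muscarinic M1 receptor were treated with compound plus carbachol (1 uM final, an EC50 level) for 5 h at 37 °C. CCF4 loading followed for 1 h at RT; 460/530 nm ratio gave %activity.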
# [3] = Stat Signaling Pathway (AID 446); conditions: ME-180 (cervical carcinoma) SIE beta-lactamase reporter, IL-6 stimulated, 5 h; at 17.2 µM (top of the series) unless noted;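 also: ME-180 cervical cancer cells given 40 pM IL-6 alongside compound; SIE-controlled beta-lactamase reporter measured as 460/530 nm FRET emission ratio; % is scaled to controls: 0 for no effect and ±100 for the full control effect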
# Outline: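 Normalization used AC90 stimulation (300 pM IL-6) and AC90 inhibition (125 nM pan-JAK inhibitor at 40 pM IL-6). The underlying signal is SIE-driven beta-lactamase in ME-180 cells after 5 h IL-6 exposure with compound.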
# [4] = target: Glucocorticoid receptor (Homo sapiens) (UniProt P04150); experiment: GR-GFP Redistribution (AID 450;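 active = compounds whose dose series gives a full or clear partial fitted curve of increased nuclear translocation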; also: potency is read from the fitted curve at half-maximal effect)
# Glucocorticoid receptor (Homo sapiens), sequence (P04150 whole entry, looked up): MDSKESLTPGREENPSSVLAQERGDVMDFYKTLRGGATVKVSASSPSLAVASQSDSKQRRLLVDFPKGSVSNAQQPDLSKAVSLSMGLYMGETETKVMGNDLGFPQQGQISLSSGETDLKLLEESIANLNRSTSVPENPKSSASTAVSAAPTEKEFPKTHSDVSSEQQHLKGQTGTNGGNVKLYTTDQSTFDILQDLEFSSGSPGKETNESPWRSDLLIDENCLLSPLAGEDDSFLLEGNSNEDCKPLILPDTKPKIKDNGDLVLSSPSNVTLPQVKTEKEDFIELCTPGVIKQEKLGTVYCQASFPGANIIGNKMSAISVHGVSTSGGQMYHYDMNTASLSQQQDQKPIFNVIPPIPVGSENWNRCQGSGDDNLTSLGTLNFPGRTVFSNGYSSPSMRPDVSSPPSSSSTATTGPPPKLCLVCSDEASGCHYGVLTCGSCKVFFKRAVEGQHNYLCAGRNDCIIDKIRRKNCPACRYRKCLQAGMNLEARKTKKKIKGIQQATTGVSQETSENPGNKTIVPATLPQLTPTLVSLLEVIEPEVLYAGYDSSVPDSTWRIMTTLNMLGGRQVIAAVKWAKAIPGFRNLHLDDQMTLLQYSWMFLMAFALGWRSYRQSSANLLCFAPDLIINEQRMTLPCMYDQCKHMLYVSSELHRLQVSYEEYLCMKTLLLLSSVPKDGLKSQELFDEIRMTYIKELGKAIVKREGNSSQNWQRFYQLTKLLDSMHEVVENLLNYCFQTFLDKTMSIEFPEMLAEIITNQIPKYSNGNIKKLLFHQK
Compound,"activity change, negative = inhibition [1]","activity change, negative = inhibition [2]","activity, negative = inhibition [3]",Potency [4]
CCCCOC(=O)c1ccc(NC(=O)CSc2nncn2C)cc1,6.24%,4.69%,4.52%,> 20.6 µM
O=c1cc(N2CCCCC2)nc2n1CCCS2,-18.5%,-21.5%,-10.2%,> 20.6 µM
CCOC(=O)c1[nH]c2ccc(Br)cc2c1NC(=O)CCN1CCN(C(=O)OCC)CC1,-25%,-25.7%,-26.2%,> 20.6 µM
CCC(C)Nc1nc(OC)nc(N(C)C#N)n1 (stereo not given),12.2%,12.5%,-0.957%,> 20.6 µM
COC(=O)c1cc(Br)c(=O)n(-c2nccs2)c1,1.9%,-2.48%,2.73%,> 20.6 µM
COC(=O)c1sc(NC(=O)C(C)C)c(C(=O)OC)c1C,-5.18%,-9.07%,1.94%,> 20.6 µM
CC/C(=N\O)c1ccc(OC)c(OC)c1,4.83%,2.19%,3.07%,> 20.6 µM
Cc1ccc(C(=O)C2C(c3cccs3)NC(=O)NC2(O)C(F)(F)F)cc1 (stereo not given),1.39%,8.36%,0.646%,> 20.6 µM
COc1ccc2nc(SCC(=O)O)nc(C)c2c1,5.08%,7.89%,3.73%,> 20.6 µM
CCOC(=O)c1c(CN2CCN(CCO)CC2)n(C)c2cc(Br)c(OC)cc12,19.8%,29.2%,-13.7%,> 20.6 µM
Cn1c(=O)c2c(nc(OCc3cccnc3)n2Cc2ccccc2)n(C)c1=O,-9.82%,-6.31%,-1.88%,> 20.6 µM
Cc1nnc2n(-c3ccccc3)c(=O)c3c4c(sc3n12)COC(C)(C)C4,4.08%,-10.7%,-0.141%,> 20.6 µM
Fc1cnc(N2CCOCC2)nc1NCc1ccccc1,10.9%,-3.23%,-8.43%,> 20.6 µM
CCc1nc(NCC(C)C)c(C#N)c2c1COC(C)(C)C2,-11.6%,-0.964%,1.74%,> 20.6 µM
CCOC(=O)NC(O)C(=O)c1cccs1 (stereo not given),11.6%,-1.46%,3.85%,> 20.6 µM
C=CCOC(=O)C1=C(C)NC(SCC(=O)Nc2ccc(C)c(Cl)c2)=C(C#N)C1c1ccco1 (stereo not given),-4.79%,7.32%,6.22%,> 20.6 µM
CCOc1cccc(-c2nnc3sc(COc4ccccc4)nn23)c1,-3.24%,9.41%,-10.6%,> 20.6 µM
CCOC(=O)c1c(NC(=O)CN2CCOCC2)sc2c1CC(C)(C)OC2,-15.6%,12.7%,-6.32%,> 20.6 µM
CC(=O)[C@H]1[C@@H]2C(=O)N(c3cccc(Cl)c3)C(=O)[C@@H]2[C@H]2c3ccccc3C=CN21,-11%,-7.09%,-13.6%,> 20.6 µM
C=C1[C@@H](C)C2[C@H](Cc3ccccc3)NC(=O)[C@]23OC(=O)CC[C@H](O)CCC[C@H](C)C/C=C/[C@H]3[C@@H]1O (stereo not given in full),-80.8% (active),-7.27%,-14.9%,> 20.6 µM
COc1cc(C2C(C(C)=O)=C(O)C(=O)N2c2ccc(Br)cn2)ccc1O (stereo not given),2.47%,-15.5%,-8.75%,> 20.6 µM
CC1(C)NC(=O)N(CC(O)Cn2nnc3ccccc32)C1=O (stereo not given),5.85%,8.84%,6.79%,> 20.6 µM
CC1(C)NC(=O)N(CC(O)COc2ccccc2C(=O)Nc2ccccc2)C1=O (stereo not given),-6.46%,9.58%,3.3%,> 20.6 µM
COCCNc1oc(-c2ccc(F)cc2)nc1C#N,-13.6%,7.25%,-2.97%,> 20.6 µM
CCC(=O)Nc1cc(-c2nn(C)c(=O)c3ccccc23)ccc1N1CCCCC1,-16.8%,-13.8%,-6.35%,> 20.6 µM
